The values below come from the supplement of paper PMC10849652.

Common to all, as to assay: log2 fold change, soluble protein after heating vs DMSO (PISA); higher = thermal stabilisation; K562 lysate, 10 uM; active = over 0.2 and 3.5 SD of the protein, either way, in both replicates (recomputed)
Compound in experiment [1]: CCCS(=O)(=O)Nc1ccc(F)c(C(=O)c2c[nH]c3ncc(Cl)cc23)c1F
In short, it runs like this: (§1)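 Pellets of K562 cells were dounce-homogenised in PBS pH 7.4 with 1 mM MgCl2, and the crude extract was held at 1 mg/mL protein for a 30 min treatment with 10 μM compound. Aliquots were heated for 3 min over 48°C-58°C and pooled before NP-40 was added to 0.5% at 4°C. The supernatant from 21,000xg for 90 min was quantified by TMTpro 16plex LC-MS/MS with channel sums equalised. Values are reported from duplicates as log-two fold change in thermal stability relative to solvent controls.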

Compound in another experiment: CCN(CCCOc1ccc2c(Nc3cc(CC(=O)Nc4cccc(F)c4)[nH]n3)ncnc2c1)CCOP(=O)(O)O [barasertib]
The essentials:
as §1

Compound in experiment [2]: CC[C@@H]1C(=O)N(C)c2cnc(Nc3ccc(C(=O)NC4CCN(C)CC4)cc3OC)nc2N1C1CCCC1
In short, it runs like this: as §1

Compound in a further experiment: CC[C@@H]1C(=O)N(C)c2cnc(Nc3ccc(C(=O)N[C@H]4CC[C@H](N5CCN(CC6CC6)CC5)CC4)cc3OC)nc2N1C(C)C [volasertib]
The essentials: as §1

Compound in experiment [3]: CCn1c(C(=O)N(C2CC2)C2CC2)cc2c3c(ncn3C)c(Nc3cc(C)n(C)n3)nc21
In short, it runs like this:
as §1

Compound in experiment [4]: CCn1cc(-c2ccnc3[nH]c(-c4cccc(CN(C)C)c4)cc23)c(-c2ccc(NC(=O)N(C)C)cc2)n1
The essentials:
as §1

Compound in experiment [5]: CN1CCC(CNc2ccc3ncc(-c4cccc(OC(F)(F)F)c4)n3n2)CC1
The essentials: as §1

Compound in another experiment: CN1CCN(CCOc2cc(OC3CCOCC3)c3c(Nc4c(Cl)ccc5c4OCO5)ncnc3c2)CC1 [saracatinib]
The essentials: as §1

Compound in another experiment: CN1CCN(c2nc(C3=C(c4c[nH]c5ccccc45)C(=O)NC3=O)c3ccccc3n2)CC1 [sotrastaurin]
In short, it runs like this:
as §1

Compound in another experiment: CN1CC[C@H](c2c(O)cc(O)c3c(=O)cc(-c4ccccc4Cl)oc23)[C@H](O)C1 [alvocidib]
In short, it runs like this: as §1

Compound in a further experiment: CN1CCc2c(c3ccccc3n2Cc2ccc(C(=O)NO)cc2)C1 [Tubastatin A]
The essentials: as §1

Compound in experiment [6]: CNC(=O)C1=CC=CC=C1NC2=NC(=NC=C2Cl)NC3=C(C=C(C=C3)N4CCOCC4)OC
The essentials:
as §1

Compound in experiment [7]: CNc1nc(-c2ccc3c(N)n[nH]c3c2)cc(N2C[C@@H](C(=O)NC3CCCCC3)CC[C@H]2C)n1
The essentials:
as §1

Compound in a further experiment: COC(=O)N[C@@H](C)CNc1nccc(-c2cn(C(C)C)nc2-c2cc(Cl)cc(NS(C)(=O)=O)c2F)n1 [encorafenib]
In short, it runs like this: as §1

Compound in experiment [8]: COC(=O)[C@H](CCSC)NC(=O)C1=C(C=C(C=C1)NC[C@H](CS)N)C2=CC=CC=C2
In short, it runs like this: as §1

Compound in another experiment: COc1cc(Nc2ncc3c(n2)-c2ccc(Cl)cc2C(c2c(F)cccc2OC)=NC3)ccc1C(=O)O [alisertib]
In short, it runs like this:
as §1

Compound in experiment [9]: COc1cc2nc(-c3cc(F)ccc3O)nc(N[C@@H]3CNC[C@H]3C(C)(C)O)c2cc1OC
In short, it runs like this:
as §1

Compound in a further experiment: COc1cc2ncnc(Nc3ccc(F)c(Cl)c3)c2cc1OCCCN1CCOCC1 [gefitinib]
In short, it runs like this:
as §1

Compound in the next experiment: CCCS(=O)(=O)Nc1ccc(F)c(C(=O)c2c[nH]c3ncc(-c4ccc(Cl)cc4)cc23)c1F [vemurafenib]
In short, it runs like this: as §1

Compound in another experiment: CNC(=O)c1ccc(Nc2ncc(C(F)(F)F)c(NCc3nccnc3N(C)S(C)(=O)=O)n2)cc1 [defactinib]
In short, it runs like this: as §1

The full data set covers some 8,800 targets. This sample favours those with a hit. About 0.5% of all pairs of compound and target were hits. Unmarked numbers belong to inactive results.

Sequence of UniProt Q9UKR5 (Q9UKR5 whole entry, looked up): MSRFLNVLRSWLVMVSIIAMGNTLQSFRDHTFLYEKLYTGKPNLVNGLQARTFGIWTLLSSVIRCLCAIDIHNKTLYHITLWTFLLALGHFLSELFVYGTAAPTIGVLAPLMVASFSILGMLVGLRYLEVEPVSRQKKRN
Sequence of UniProt Q9P0K8 (Q9P0K8 whole entry, looked up): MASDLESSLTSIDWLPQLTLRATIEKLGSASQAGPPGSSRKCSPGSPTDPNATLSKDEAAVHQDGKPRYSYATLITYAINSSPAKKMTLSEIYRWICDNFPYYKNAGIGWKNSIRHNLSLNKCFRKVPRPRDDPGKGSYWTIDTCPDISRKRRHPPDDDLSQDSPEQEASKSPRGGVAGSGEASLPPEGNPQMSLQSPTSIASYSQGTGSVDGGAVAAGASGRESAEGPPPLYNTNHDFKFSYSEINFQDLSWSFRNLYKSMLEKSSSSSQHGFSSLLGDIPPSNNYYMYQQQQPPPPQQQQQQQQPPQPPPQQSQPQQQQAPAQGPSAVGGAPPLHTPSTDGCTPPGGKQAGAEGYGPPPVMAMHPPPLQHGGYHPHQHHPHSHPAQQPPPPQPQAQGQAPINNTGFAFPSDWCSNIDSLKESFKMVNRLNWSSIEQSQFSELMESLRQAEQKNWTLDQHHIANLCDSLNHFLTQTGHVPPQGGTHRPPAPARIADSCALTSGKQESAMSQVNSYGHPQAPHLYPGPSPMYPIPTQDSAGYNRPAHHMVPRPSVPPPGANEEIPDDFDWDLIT
Sequence of UniProt Q9UET6 (Q9UET6 whole entry, looked up): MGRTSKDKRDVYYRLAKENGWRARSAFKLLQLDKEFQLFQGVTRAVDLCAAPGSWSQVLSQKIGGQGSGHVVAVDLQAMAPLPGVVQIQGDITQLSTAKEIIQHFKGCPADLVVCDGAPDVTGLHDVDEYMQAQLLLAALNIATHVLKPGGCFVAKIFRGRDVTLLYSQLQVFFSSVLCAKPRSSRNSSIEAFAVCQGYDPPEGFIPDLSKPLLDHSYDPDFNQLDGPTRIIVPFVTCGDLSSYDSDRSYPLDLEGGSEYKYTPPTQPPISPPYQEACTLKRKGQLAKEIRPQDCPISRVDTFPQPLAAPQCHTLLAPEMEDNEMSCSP
Sequence of UniProt Q9NZJ0 (Q9NZJ0 whole entry, looked up): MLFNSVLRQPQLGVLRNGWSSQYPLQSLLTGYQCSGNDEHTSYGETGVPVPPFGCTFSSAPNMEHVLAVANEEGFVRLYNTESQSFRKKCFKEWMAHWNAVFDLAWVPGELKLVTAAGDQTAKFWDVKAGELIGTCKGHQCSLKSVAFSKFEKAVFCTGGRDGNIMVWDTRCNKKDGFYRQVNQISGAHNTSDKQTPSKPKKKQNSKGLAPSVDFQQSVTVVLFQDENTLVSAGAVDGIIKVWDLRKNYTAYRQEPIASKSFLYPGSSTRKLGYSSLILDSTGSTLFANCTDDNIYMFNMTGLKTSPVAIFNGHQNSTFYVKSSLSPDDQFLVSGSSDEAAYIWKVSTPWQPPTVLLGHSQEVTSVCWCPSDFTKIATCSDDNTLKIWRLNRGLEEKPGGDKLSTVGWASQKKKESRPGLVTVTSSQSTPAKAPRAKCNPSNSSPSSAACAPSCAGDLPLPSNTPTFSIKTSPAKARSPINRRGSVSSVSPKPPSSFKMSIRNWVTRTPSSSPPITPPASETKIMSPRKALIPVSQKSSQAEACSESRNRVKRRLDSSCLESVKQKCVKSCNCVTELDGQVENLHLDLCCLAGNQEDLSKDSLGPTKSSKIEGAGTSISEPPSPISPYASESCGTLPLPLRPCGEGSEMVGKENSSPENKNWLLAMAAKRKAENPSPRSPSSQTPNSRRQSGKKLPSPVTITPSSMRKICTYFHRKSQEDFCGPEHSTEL
Sequence of UniProt Q96CN4 (Q96CN4 whole entry, looked up): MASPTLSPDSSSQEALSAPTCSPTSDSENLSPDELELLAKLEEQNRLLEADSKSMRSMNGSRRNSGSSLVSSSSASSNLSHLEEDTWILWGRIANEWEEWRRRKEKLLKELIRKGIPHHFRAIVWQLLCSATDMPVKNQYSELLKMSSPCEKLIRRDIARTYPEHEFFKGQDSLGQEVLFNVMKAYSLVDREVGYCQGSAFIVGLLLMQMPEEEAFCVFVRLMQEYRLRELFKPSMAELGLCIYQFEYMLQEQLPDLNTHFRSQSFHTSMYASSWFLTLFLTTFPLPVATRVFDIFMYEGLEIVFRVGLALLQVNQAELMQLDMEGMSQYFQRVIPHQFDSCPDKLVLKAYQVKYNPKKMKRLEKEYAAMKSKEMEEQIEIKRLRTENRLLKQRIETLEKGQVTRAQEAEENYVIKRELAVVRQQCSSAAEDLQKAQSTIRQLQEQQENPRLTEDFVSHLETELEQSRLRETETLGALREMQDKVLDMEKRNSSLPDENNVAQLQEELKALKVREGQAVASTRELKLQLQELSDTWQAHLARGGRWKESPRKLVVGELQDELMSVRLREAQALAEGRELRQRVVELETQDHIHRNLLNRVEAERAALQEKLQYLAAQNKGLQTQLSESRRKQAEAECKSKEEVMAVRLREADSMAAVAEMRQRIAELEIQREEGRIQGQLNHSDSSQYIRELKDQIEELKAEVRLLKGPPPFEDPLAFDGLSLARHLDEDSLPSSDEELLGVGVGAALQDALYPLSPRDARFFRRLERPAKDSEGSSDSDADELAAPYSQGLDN
Sequence of UniProt P11171 (P11171 whole entry, looked up): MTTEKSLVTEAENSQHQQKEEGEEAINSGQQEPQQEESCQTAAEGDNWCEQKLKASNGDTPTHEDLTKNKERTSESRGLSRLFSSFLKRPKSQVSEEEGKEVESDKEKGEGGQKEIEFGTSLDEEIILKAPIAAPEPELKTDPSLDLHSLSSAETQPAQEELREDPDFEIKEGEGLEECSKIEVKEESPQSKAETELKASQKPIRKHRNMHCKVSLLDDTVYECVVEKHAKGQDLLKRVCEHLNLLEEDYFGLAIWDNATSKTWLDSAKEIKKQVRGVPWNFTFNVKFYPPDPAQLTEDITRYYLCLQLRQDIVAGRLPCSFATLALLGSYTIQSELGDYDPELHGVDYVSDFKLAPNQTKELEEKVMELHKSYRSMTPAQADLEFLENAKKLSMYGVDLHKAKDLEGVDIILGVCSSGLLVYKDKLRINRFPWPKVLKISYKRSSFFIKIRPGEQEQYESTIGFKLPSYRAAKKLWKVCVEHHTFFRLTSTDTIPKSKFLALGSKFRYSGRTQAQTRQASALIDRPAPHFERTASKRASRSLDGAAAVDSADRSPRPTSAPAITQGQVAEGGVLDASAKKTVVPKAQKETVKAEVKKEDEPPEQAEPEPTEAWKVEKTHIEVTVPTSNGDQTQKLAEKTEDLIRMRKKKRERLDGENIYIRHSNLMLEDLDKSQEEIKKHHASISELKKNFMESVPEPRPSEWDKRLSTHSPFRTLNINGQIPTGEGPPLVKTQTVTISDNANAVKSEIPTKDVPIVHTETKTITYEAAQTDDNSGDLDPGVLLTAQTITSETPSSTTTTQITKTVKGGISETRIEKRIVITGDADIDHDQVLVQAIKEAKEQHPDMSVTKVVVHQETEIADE
Sequence of UniProt Q08426 (Q08426 whole entry, looked up): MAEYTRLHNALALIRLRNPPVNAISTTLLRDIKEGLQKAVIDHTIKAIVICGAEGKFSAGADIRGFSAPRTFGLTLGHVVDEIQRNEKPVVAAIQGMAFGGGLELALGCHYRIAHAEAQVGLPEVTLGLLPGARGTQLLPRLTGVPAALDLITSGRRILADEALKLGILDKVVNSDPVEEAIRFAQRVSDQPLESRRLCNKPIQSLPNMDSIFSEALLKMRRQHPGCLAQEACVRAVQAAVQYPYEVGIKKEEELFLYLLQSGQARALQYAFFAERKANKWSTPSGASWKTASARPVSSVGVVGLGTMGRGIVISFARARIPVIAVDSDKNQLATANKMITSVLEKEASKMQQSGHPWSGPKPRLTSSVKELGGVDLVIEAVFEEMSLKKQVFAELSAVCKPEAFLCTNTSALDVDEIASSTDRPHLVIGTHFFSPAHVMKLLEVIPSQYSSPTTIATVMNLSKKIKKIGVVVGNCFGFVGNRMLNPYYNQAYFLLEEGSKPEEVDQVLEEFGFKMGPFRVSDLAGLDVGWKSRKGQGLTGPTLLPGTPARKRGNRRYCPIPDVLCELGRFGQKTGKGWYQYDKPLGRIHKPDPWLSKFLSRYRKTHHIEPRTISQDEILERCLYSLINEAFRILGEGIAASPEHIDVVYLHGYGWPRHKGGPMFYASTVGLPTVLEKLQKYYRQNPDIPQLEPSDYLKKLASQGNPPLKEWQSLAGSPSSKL
Sequence of UniProt O95718 (O95718 whole entry, looked up): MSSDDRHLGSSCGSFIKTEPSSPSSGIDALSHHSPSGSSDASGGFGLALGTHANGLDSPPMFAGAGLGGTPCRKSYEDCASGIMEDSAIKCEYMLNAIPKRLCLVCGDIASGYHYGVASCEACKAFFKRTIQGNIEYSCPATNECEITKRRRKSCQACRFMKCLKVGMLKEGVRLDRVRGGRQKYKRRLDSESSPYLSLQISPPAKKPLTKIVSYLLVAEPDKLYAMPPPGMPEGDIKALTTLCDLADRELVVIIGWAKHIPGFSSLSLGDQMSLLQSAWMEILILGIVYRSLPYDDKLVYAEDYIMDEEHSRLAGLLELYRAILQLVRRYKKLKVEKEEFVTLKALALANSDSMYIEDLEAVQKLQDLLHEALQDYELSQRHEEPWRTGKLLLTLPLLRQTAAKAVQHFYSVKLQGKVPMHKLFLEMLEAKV

Turning to EHHADH (UniProt Q08426), the log2 fold change in experiment [1] is 0.082; with barasertib, -0.066; in experiment [2] it was 0.117; in the experiment with volasertib, -0.108; in experiment [3] it was -0.037; in experiment [4], 0.055. In addition, the log2 fold change was -0.037 in experiment [5]; 0.091 with saracatinib; -0.044 in the experiment with sotrastaurin; 0.013 with alvocidib; 0.039 with Tubastatin A; -0.024 in [6]. In addition, the log2 fold change in experiment [7] is 0.101; in the experiment with encorafenib, 0.035; in experiment [8] it was -0.426; in the experiment with alisertib it was 0.065; in experiment [9] it was -0.005; in the experiment with gefitinib it was 0.012.
For the target EVI5L isoform 2 (UniProt Q96CN4), the log2 fold change in [4] was 0.057; in [5], -0.183; in the experiment with alvocidib it was -0.293.
Consider ERG28 (UniProt Q9UKR5), for which the log2 fold change was -0.012 in [1]; 0.065 with barasertib; 0.179 in experiment [2]; 0.048 with volasertib; 0.541 in experiment [4]; -0.497 (active) in [5]. The log2 fold change is 0.1 in the experiment with saracatinib; 0.304 with alvocidib; -0.037 in [7]; 0.055 in the experiment with encorafenib; -0.062 in [8]; -0.024 in [9].
EPB41 isoform 4 (UniProt P11171): the log2 fold change in experiment [1] was 0.014; with volasertib, 0.134; in experiment [3] it was -0.079; in experiment [4], -0.073; in experiment [5], -0.065; with sotrastaurin, -0.02. The log2 fold change was -0.014 in the experiment with alvocidib; 0.012 with Tubastatin A; -0.089 in experiment [6]; -0.09 in the experiment with alisertib; -0.153 in [9]; -0.096 with gefitinib.
FNDC3A (UniProt Q9Y2H6): the log2 fold change in [3] is 0.044; in experiment [4] it was -0.451; in [5] it was 0.138; in the experiment with sotrastaurin, -0.113; with alvocidib it was -0.017; in the experiment with Tubastatin A it was -0.237. Besides, the log2 fold change in experiment [6] is 0.014; with alisertib, -0.141; with gefitinib, -0.214.
With FTSJ1 isoform 2 (UniProt Q9UET6), the log2 fold change in the experiment with vemurafenib is -0.164; in experiment [1] it was 0.021; in [2], -0.024; in the experiment with volasertib, 0.013; in experiment [4], -0.019; in experiment [5], 0.047. For the same target, the log2 fold change was 0.015 with alvocidib; 0.028 with defactinib; -0.027 with encorafenib; 0.047 in experiment [8]; -0.016 in [9].
Turning to EPN2 (UniProt I3L356), the log2 fold change in experiment [1] is 0.212; in the experiment with barasertib, -0.106; in the experiment with volasertib it was -0.026; in experiment [4], -0.277; in experiment [5] it was 0.075; with alvocidib, -0.108. Besides, the log2 fold change with alisertib was -0.253; in [9] it was -0.02; with gefitinib, 0.321.
With GART (UniProt C9JZG2), the log2 fold change in experiment [1] is -0.014; with barasertib, 0.086; in [2] it was -0.021; with volasertib, 0.06; in experiment [3], -0.043; in experiment [4], 0.135. Besides, the log2 fold change in [5] was 0.085; with sotrastaurin it was 0.09; in the experiment with alvocidib, -0.071; with Tubastatin A, 0.018; in the experiment with encorafenib, 0.038; in experiment [8] it was 0.088. The results for the log2 fold change (in the experiment with alisertib; in experiment [9]; in the experiment with gefitinib) were 0.121, -0.056 and 0.281, respectively.
As to DST isoform 3 (UniProt Q03001), the log2 fold change in the experiment with barasertib is 0.041; in experiment [2], 0.052; in [4], 1.48 (active); in [5], -0.213; with alvocidib it was 0.386; in [6] it was -0.061. For the same target, the log2 fold change in the experiment with encorafenib was 0.008; in experiment [8] it was -0.004.
With FMNL2 isoform 3 (UniProt Q96PY5), the log2 fold change in experiment [1] is 0.022; with volasertib it was -0.013; in [3], -0.103; with saracatinib, 0.04; with sotrastaurin, 0.08; in the experiment with Tubastatin A, 0.108. In addition, the log2 fold change in [6] was 0.011; in experiment [7] it was 0.044; with alisertib, 0.073; in experiment [9], 0.119; with gefitinib it was 0.241.
As for DTL (UniProt Q9NZJ0), the log2 fold change in the experiment with vemurafenib is -0.007; with barasertib, 0.044; in experiment [3] it was 0.02; in [4], 0.065; in [5], -0.034; in the experiment with saracatinib, -0.1. The log2 fold change is -0.03 with sotrastaurin; -0.008 with alvocidib; -0.072 in the experiment with Tubastatin A; -0.003 in [6]; 0.071 in the experiment with defactinib; -0.092 in experiment [7]. Besides, the log2 fold change in the experiment with alisertib is -0.038; with gefitinib, 0.043.
As to ESRRB isoform 1 (UniProt O95718), the log2 fold change in the experiment with barasertib was -0.004; in experiment [3] it was -0.118; in [4], 0.242; in experiment [5], -0.127; with alvocidib, 0.233; with Tubastatin A, -0.269. Also, in [6], the log2 fold change is -0.011.
As to FOXJ2 (UniProt Q9P0K8), the log2 fold change in the experiment with barasertib is -0.049; in experiment [2], -0.149; in experiment [3] it was 0.1; in experiment [4], -0.062; in experiment [5], -0.071; with saracatinib, -0.101. Moreover, the log2 fold change with alvocidib was 0.006; in the experiment with Tubastatin A it was -0.114; in [6], 0.021; in experiment [7] it was 0.053; in the experiment with encorafenib it was -0.081; in experiment [8] it was 0.022. For the same target, the log2 fold change with alisertib was -0.308; with gefitinib, 0.057.
